# PLCb3 inh: human PLC-beta3 inhibitors, primary screen, biochemical, fluorescence | Purified PLC-beta3, fluorogenic substrate | inhibition, % at 12.2 µM | 370,000 compounds, 0.18% hits | AID 720704, 2013; in the data active = inhibition above about 11%
# sPLA2-III inh: human group III sPLA2 inhibitors, primary screen, biochemical, QFRET, BODIPY PC-A2 liposome substrate; QFRET BODIPY PC-A2 liposome hydrolysis, fluorescence; inhibition, % at 12.2 µM; 370,000 compounds, 0.56% hits; AID 743126, 2013;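 active = inhibition above mean plus 3 SD of compounds lying within the high and low control bounds, cut at about 19% in these data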
# Target sequence (Q9NZ20 whole entry, looked up): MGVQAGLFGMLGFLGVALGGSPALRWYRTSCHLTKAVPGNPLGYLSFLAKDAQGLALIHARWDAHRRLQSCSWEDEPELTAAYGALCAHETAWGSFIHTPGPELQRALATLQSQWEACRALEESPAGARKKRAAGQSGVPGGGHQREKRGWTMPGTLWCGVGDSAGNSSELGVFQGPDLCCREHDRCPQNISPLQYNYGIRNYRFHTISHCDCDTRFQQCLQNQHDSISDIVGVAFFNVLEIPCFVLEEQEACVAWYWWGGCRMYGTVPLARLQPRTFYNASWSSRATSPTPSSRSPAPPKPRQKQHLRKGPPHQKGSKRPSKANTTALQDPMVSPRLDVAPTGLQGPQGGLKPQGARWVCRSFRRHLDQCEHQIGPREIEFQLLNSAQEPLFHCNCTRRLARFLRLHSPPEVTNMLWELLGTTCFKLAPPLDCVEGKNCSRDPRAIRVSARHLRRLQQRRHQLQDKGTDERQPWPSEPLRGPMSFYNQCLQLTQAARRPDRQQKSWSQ
# Yeast superoxide: reduction of superoxide in aged yeast, primary screen, HTS. S. cerevisiae aged cells, superoxide DHE fluorescence; hits give low values. superoxide response (% of plate mean), % at 10 µM. 330,000 compounds, 0.18% hits;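 active = superoxide response under a set limit, about three screen SD below normal, cut at about 65% in these data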;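 also: yeast aged for seven days with compound at 30 °C before DHE staining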
# AHR act: AHR activators, primary screen, cell-based, luminescence, luciferase reporter, human; Aryl hydrocarbon receptor (Homo sapiens), P35869; AHR-responsive luciferase reporter cells; activation, % at 5 µM; 320,000 compounds, 2.5% hits; in the data active = activation above about 47%
# PLCg1 inh: PLC-gamma1 enzyme inhibitors, primary screen, biochemical, fluorescence, purified enzyme; 1-phosphatidylinositol 4,5-bisphosphate phosphodiesterase gamma-1 (Homo sapiens), P19174; fluorogenic substrate; inhibition, % at 12.2 µM; 370,000 compounds, 0.84% hits; in the data active = inhibition above about 9.5%
# HIF act: HIF pathway transcriptional activators, primary screen, cell-based, U2OS HRE-luciferase, luminescence; U2OS HRE-luciferase reporter; normalized: DMSO 0%, desferrioxamine 100%; activation, % at 7.5 µM (by protocol); 300,000 compounds, 0.32% hits; AID 1910, 2009;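 active = mean activation of at least 10% of the iron chelator positive control signal, with at least half of replicates also reaching 10%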
# sPLA2 confirm: human group III sPLA2 inhibitors, confirmation, biochemical, QFRET, triplicate. shares compounds with sPLA2-III inh. recombinant hGIII-sPLA2, BODIPY PC-A2 QFRET fluorescence. inhibition, % at 12.2 µM. 2,000 compounds, 34% hits. AID 743280, 2014;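 active = mean inhibition across triplicates above the hit cutoff set in the earlier primary screen, cut at about 19% in these data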
# 535nm interf: 535nm fluorescence optical interference, confirmation, artefact control for HGIII-sPLA2 inhibitor project, biochemical, QFRET; shares compounds with sPLA2-III inh; BODIPY FL product fluorescence interference; inhibition, % at 12.2 µM; 2,000 compounds, 8.5% hits; AID 743282, 2014;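 active = average inhibition above the solvent-only control mean plus 3 SD, cut at about 6% in these data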
# BODIPY interf DR: 535nm fluorescence optical interference, dose response, artefact control for HGIII-sPLA2 inhibitor project, biochemical, QFRET. shares compounds with sPLA2-III inh. 240 tested, under 10 active. BODIPY FL product fluorescence interference, cell-free. IC50, µM. AID 743455, 2014;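 active = IC50 at or below 10 µM; inactive = IC50 above 10 µM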
# Hits are given with their value; - = inactive; . = not tested or not shown. Most compounds without a hit are left out; they make up all but 3.9% or so of the library.
SMILES,PLCb3 inh,sPLA2-III inh,Yeast superoxide,AHR act,PLCg1 inh,HIF act,sPLA2 confirm,535nm interf,others
COC(=O)C1=C(C)N(Cc2ccc(C(F)(F)F)cc2)C(=NCc2ccccc2)NC1c1ccc(C(F)(F)F)cc1 (stereo not given),-,-,.,.,-,.,.,.,
CC(C)(C)NC(=S)N1CCC2CC1c1cc(-c3ccc4c(c3)OCO4)ccc12 (stereo not given),-,22,.,.,-,.,-,-,
COc1ccc2c3c([nH]c2c1)[C@]1(NCC3)C(=O)N(C)c2ccc(Cl)cc21,-,-,.,.,-,.,.,.,
CN(C)c1ccc(N=Nc2ccccc2C(=O)OCC(=O)NC2CCCC2)cc1,-,20,-,-,-,-,24,-,
O=C(N/N=C/c1ccc(F)cc1)c1cc(-c2ccco2)nc2ccccc12,-,-,-,-,-,-,.,.,
O=C(CCNC(=O)c1ccccc1Cl)Nc1cc(C(F)(F)F)ccc1Cl,-,21,-,-,-,-,-,-,
CC(=O)c1ccc(NC(=O)Nc2cccc3ccccc23)cc1,-,-,-,.,-,.,.,.,
CCOc1cc(NC(=S)NCc2ccco2)c(OCC)cc1NC(=O)CC(C)C,-,20,-,-,-,-,-,-,
COc1ccccc1NC(=O)c1ccc(N2CC3CC(C2)c2cccc(=O)n2C3)c(NC(=O)c2ccncc2)c1 (stereo not given),-,-,-,-,-,-,.,.,
C=CCN(C)CC#Cc1ccc(OC)cc1,-,-,.,.,-,.,.,.,
CN1c2ccccc2Sc2cc(N)ccc21,-,21.4,-,62.1,-,-,35.8,10.5,
Cc1ccccc1C(=O)NC(=S)Nc1ccccc1N1CCCC1,-,20,-,50,-,-,27,-,
CCC(C(=O)OCCOCCN(CC)CC)c1ccccc1 (stereo not given),-,20,-,-,-,-,-,-,
COC(=O)c1ccc(C(=O)Nc2ccc3c(c2)C(=O)NC3=O)cc1,-,22.5,-,-,-,-,-,6.8,
CC(C)C(=O)N[C@H]1[C@H](O)CCC[C@@]12C(=O)N(Cc1ccccc1)c1ccccc12,-,-,.,.,-,.,.,.,
COC(C(=O)NNS(=O)(=O)c1ccccc1[N+](=O)[O-])c1ccccc1 (stereo not given),-,-,.,.,-,-,.,.,
CCOc1cc(/C=C/c2ccc3cccc([N+](=O)[O-])c3n2)cc(Cl)c1O,-,-,-,-,-,-,.,.,
O=c1oc2cc(OCc3c(F)cccc3Cl)ccc2cc1-c1ccccn1,-,-,-,-,-,-,.,.,
COc1ccc(N=Nc2nc(-c3ccccc3)c(-c3ccccc3)[nH]2)cc1,-,27.7,-,-,-,-,30.1,-,BODIPY interf DR=-
CCOC(=O)[C@@]12CCC3=C1N(CCC3)C(=O)[C@H](CC(=O)NCc1cccs1)C2,-,-,.,.,-,.,.,.,
Brc1ccc(-c2noc(CCc3ccccc3)n2)o1,-,-,-,-,-,-,.,.,
CCN(C(=O)CSc1nnc(Nc2cccc(C)c2C)s1)C1CCS(=O)(=O)C1 (stereo not given),-,-,-,-,-,-,.,.,
COc1ccc(-n2cnc3c(N)nc(N)nc32)cc1,-,20.2,.,.,-,.,-,-,
O=C1S/C(=C\C=C\c2ccco2)C(=O)N1c1ccccc1,-,28,-,-,-,-,-,-,
COc1ccc(-n2nc(C(=O)NCC(=O)NCCCN3CCOCC3)c3ccccc3c2=O)cc1,-,-,-,-,-,-,.,.,
COc1ccc(-c2sc3ccccc3c2/C=C/c2ccc(N)cc2)cc1,-,21.6,-,53.6,-,.,28.1,13.2,

# Source: PubChem
